Source: PubChem (National Center for Advancing Translational Sciences (NCATS))
Pf growth 48h: inhibits P. falciparum growth in the first generation, 48 h | P. falciparum luciferase growth in erythrocytes, 48 h | 310,000 tested, 5.9% active | AID 504832 | Potency, µM (highest dose often 28.7 µM), for inactives: at the highest dose activity change, negative = inhibition, usual class: inhibitors; note: % is set by controls: 0 for no effect and ±100 for the full control effect
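Cell-based growth assay: transgenic P. falciparum expressing firefly luciferase, cultured in red cells within RPMI 1640 containing 0.5% w/v Albumax, 24 mM bicarbonate and gentamycin. A drop in luciferase activity indicates inhibition.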
SARS PLpro yeast: SARS-CoV PLP inhibition in yeast; S. cerevisiae expressing SARS-CoV PLpro, growth rescue; Potency, µM (top dose mostly 32.9 µM), for the others: top-dose activity, positive = growth rescue, most hits filed as activators; 330,000 tested, 0.19% active; AID 485353; calls by dose curve; note: 0% is about no effect; nearly all actives have a fitted effect of over 55% in size
Pf growth 96h: inhibits malaria parasite growth, 96 h; 320,000 tested, 6.9% active; Potency, µM (titrated, usually from 28.7 µM), for inactives: at the highest dose activity change, negative = inhibition, usual class: inhibitors; P. falciparum luciferase reporter growth, 96 h; AID 504834; note: % is set by controls: 0 for no effect and ±100 for the full control effect
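Compounds incubated with erythrocytes infected by luciferase-expressing P. falciparum (2% hematocrit, 0.05% parasitemia final) for 96 hours, 37 C in 5% CO2. Growth inhibition scored as decreased luciferase luminescence.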
AMA1-RON2 inh: inhibitors of Plasmodium falciparum AMA1-RON2 interaction | AlphaScreen AMA1-biotinylated RON2 peptide binding | Potency, µM (series often up to 58.2 µM), inactives show top-dose activity change, negative = inhibition, usual class: inhibitors | 360,000 tested, 0.2% active | AID 720542;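 note: 0% = vehicle wells and -100% = peptide control; nearly all actives have a fitted effect of over 45% in size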
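AMA1 (3D7) with his tag at 25 nM final met compounds first, then biotinylated RON2 peptide at 25 nM; detection used donor plus acceptor beads, 10 µg/mL apiece, read by AlphaScreen after 30 min at room temperature.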
* = called active by the depositor; i = inactive; ? = inconclusive; . = no result given; [ ] = another dose, or the depositor's remark. Most compounds without a hit are left out; they make up all but 9.4% or so of the library. Unless noted, calls come from the whole dose curve; as a rule, active = well fitted curve in the direction sought with a large enough effect; inconclusive = small, poorly fitted or top-dose-only effect, or another doubt; inactive = no such curve, though single readings can be large; an effect the other way counts as inactive or inconclusive. Potency is the fitted concentration of half-maximal effect.

SMILES | Pf growth 48h | SARS PLpro yeast | Pf growth 96h | AMA1-RON2 inh
Cc1ccc(-c2nnc(Cc3ccc([N+](=O)[O-])cc3)o2)cc1 | i | -3% | 1% | -2%
COc1cc(O)c(C(CC(=O)N2CCN(c3ccccc3)CC2)c2cc(OC)c(OC)c(OC)c2)c(OC)c1 (stereo not drawn) | 12µM* | -1% | 10µM* | 26%
CN(C)S(=O)(=O)c1ccc(C(=O)NCC(c2cccs2)N2CCOCC2)cc1 (stereo not drawn) | ? | 15% | ? | -22%
Cn1c(=O)c2c(nc(CN3CCN(C(=O)c4ccco4)CC3)n2Cc2cccc(Cl)c2)n(C)c1=O | 4.7µM* | -1% | -6% | -6%
CCn1cnc2c1c(=O)n(CC(=O)NCc1ccccc1)c(=O)n2Cc1ccccc1 | ? | 0% | ? | 5%
O=C(Nc1cccc(-c2ccc(N3CCOCC3)nn2)c1)c1ccccc1 | 73% | 0% | 37% | -13%
Oc1cc(Nc2ccncc2)cc2cccnc12 | 12µM* | -3% | ? | .
COc1cccc(C(=O)Nc2ccc3nc(N4CCOCC4)cc(C)c3c2)c1 | 15µM* | 5% | 0.47µM* | -3%
CC(=O)Nc1ccc(OC(=O)c2cccnc2)cc1 | ? | -1% | 1.2µM* | -12%
C=CCn1c(SCc2n[nH]c(=S)n2-c2ccccc2)nnc1-c1ccccc1 | -13% | 0% | 6.6µM* | 57%
CC(Sc1nnc2c(n1)[nH]c1ccccc12)C(=O)NC1CCCCC1 (stereo not drawn) | 9.3µM* | 1% | -12% | 6%
O=C(Nc1cccc(-c2ccc(N3CCOCC3)nn2)c1)c1ccc([N+](=O)[O-])cc1 | ? | -2% | 9.3µM* | 0%
CC(C)Cn1c(SCC(=O)N2CC(=O)Nc3ccccc32)nc2ccccc21 | ? | -5% | ? | 4%
CCCNC(=S)NC1CC2CCCC(C1)N2Cc1ccc(F)cc1 (stereo not drawn) | ? | 3% | ? | -2%
C/C(=N\NC(=S)NC(C)C)c1ccccc1 | ? | -3% | -55% | 85%
CCc1c(C)nc2cc(-c3ccc(OC)c(OC)c3)nn2c1N1CCC(C)CC1 | 7.4µM* | -2% | 44% | -4%
COc1ccc(N2CCN(C(=O)c3ccc4[nH]c(C)c(C)c4c3)CC2)cc1 | ? | -16% | ? | -22%
C(=N\Nc1nc(-c2ccccn2)nc2ccccc12)/c1ccccc1 | 4.7µM* | -1% | 2.1µM* | .
CC(C)(C)n1nnnc1C(c1cccnc1)N(Cc1ccccc1)Cc1ccco1 (stereo not drawn) | 2.9µM* | 2% | 1.9µM* | -11%
COC(=O)C1CSc2[nH]c(=O)sc2C1c1ccc(OC)c(OC)c1 (stereo not drawn) | 10µM* | 5% | ? | 0%
CC(C)CNC(=O)COC(=O)C1c2ccccc2Oc2ccccc21 | 24% | -3% | 0% | -8%
Cc1ccc2[nH]c(-c3cccc(F)c3)cc(=O)c2c1 | 5.2µM* | 3% | 4.1µM* | -4%
Cc1nn(CCO)c2ncc(C(=O)c3cc(F)ccc3O)cc12 | 20% | 1% | 0% | 18%
CCCSc1nc(O)c(C2OC(=O)c3c2ccc(OC)c3OC)c(=O)n1-c1ccccc1 (stereo not drawn) | . | 3% | -6% | -5%
CC(=O)c1ccc(OC(=O)C2c3ccccc3Oc3ccccc32)cc1 | 5% | 0% | -3% | 6%
SMILES | Pf growth 48h | SARS PLpro yeast | Pf growth 96h | AMA1-RON2 inh
CS(=O)(=O)CCC(C(=O)OCc1ccc(Br)cc1)N1C(=O)c2ccccc2C1=O (stereo not drawn) | -3% | -9% | 20% | -7%
O=S(=O)(Oc1ccccc1/C=N/n1cnnc1)c1ccccc1 | 10% | 0% | 12µM* | 3%
C=C(C)COc1ccc(-c2ncnc(C(F)(F)F)c2-c2ccccc2)c(O)c1 | 1.7µM* | 0% | 1.7µM* | 2%
Cc1nc2ccccn2c1C(=O)N/N=C/c1ccccc1Cl | 6% | 0% | 1% | 16%
O=S(=O)(c1ccc2c(c1)OCCO2)N1CCC(c2nc3ccc(Cl)cc3[nH]2)CC1 | 12µM* | 6% | ? | 18%
Cc1cc(C)n(CC(=O)n2nc(C)cc2C)n1 | 8% | 5% | 10µM* | -16%
COc1ccc(CCNC(=O)c2cc3c(=O)n4cccc(C)c4nc3n(Cc3ccco3)c2=N)cc1OC | 13µM* | 15% | 1.7µM* | 2%
COc1ccc(/C=C2/Sc3ccc(C(=O)NCCN4CCCCCC4)cc3NC2=O)cc1 | 9.3µM* | 2% | ? | -23%
Cc1ccc(/C=N/Nc2ccnc3cc(Cl)ccc23)c(C)c1 | 0.21µM* | -57% | ? | -11%
Cc1cc2oc(=O)cc(CN3CCN(C/C=C/c4ccccc4)CC3)c2cc1O | 2.9µM* | -2% | . | .
CCCC(=O)Nc1c(C)n[nH]c1C | 1% | -5% | 0.59µM* | 49%
Cc1ccc2[nH]c(CN3CCC(CO)(CC4CCCCO4)CC3)c(C)c2c1 (stereo not drawn) | 9.3µM* | 0% | ? | ?
Cc1nn(C)c(C)c1/C=N/N=C1\CCC2C3CCc4cc(O)ccc4C3CCC12C (stereo not drawn) | 2.9µM* | -6% | . | -10%
COC(=O)CCC(=O)OC1(C)C(=O)C=C2C=C(C3CC3)N(C3CCCCC3)C=C2C1=O (stereo not drawn) | ? | 3% | ? | 16%
COc1ccc(CN2CCN(Cc3cccc(OC)c3)C(CCO)C2)cc1 (stereo not drawn) | -1% | 0% | 20% | 8%
C=CCc1cc(OC)ccc1OCCOCCN1CCc2ccccc2C1 | 37%[5.75 µM] | 12% | 13µM* | ?
COc1ccc(CNC(=O)c2ccc(Cl)c(NC3=NC4CS(=O)(=O)CC4S3)c2)cc1 (stereo not drawn) | 5% | 1% | -22% | 6%
CC(=O)Oc1ccc(N(C(C)=O)S(=O)(=O)c2ccc(C)cc2C)c2ccccc12 | 8.3µM* | -14% | 2.6µM* | -3%
N#CC1C(=O)c2ccccc2C1c1ccccc1 (stereo not drawn) | . | . | . | -27%
CCCc1nc2sc3ccccc3c(=O)c2c(=O)n1CCOC | 21% | 1% | 1% | .
CCN1CCc2c(sc(NC(=O)c3ccc(C(=O)c4ccccc4)cc3)c2C(N)=O)C1 | ? | 0% | ? | -4%
COc1ccccc1C(=O)C1CCCN(C(=O)Nc2ccccc2F)C1 (stereo not drawn) | 93% | -2% | ? | 2%
N/C(=N\OC(=O)C(c1ccccc1)c1ccccc1)c1ccncc1 | 2.9µM* | -1% | ? | 2%
O=C(Cn1nc(CNc2ccc(Cl)cc2)[n+]2c1CCCCC2)c1ccccc1 | 0.93µM* | 12% | ? | 3%
NC(=S)N/N=C1\CC(c2ccc3c(c2)OCCO3)Oc2ccc(F)cc21 (stereo not drawn) | ? | -2% | 12µM* | 72%
O=c1oc(/C=C/c2ccc([N+](=O)[O-])s2)nc2ccccc12 | ? | -6% | 0.083µM* | -1%
CCOc1ccccc1N1CCN(CC(=O)Nc2nc(C)c(C(=O)N(C)C)s2)CC1 | -5% | -2% | -6% | 3%
